The assay deals with PEO-1. Nature of the assay: Excess HSA synergy score (sum over dose matrix of excess over highest single agent) (score (summed % response)); higher = less synergy / more antagonism (negative = synergy). The settings on record: 72 h, read-out: viability/apoptosis luminescence (CellTiter-Glo or Caspase3-Glo / not stated per table). Background: Cellular ATP, detected with luciferase, serves as a proxy for viable cell number.

Setting [1] is: matrix design: 6x6, 5-fold dilutions (primary screen).
Where [2] appears, read: matrix design: 10x10, 9-step dilutions (confirmatory).

Where a name gives a salt, the structure may show the parent alone. In all, about 1,500 compounds were measured (“Excess HSA synergy score (sum over dose matrix of excess over highest single agent)”: median about 43, lowest 2% from about -900 on). Only a selection was taken, and the lowest values are over-represented in it overall.

With `O=C(c1cc(Cc2n[nH]c(=O)c3ccccc23)ccc1F)N1CCN(C(=O)C2CC2)CC1` [Olaparib] + CC[C@H](NC(=O)[C@H](C)NC)C(=O)N1C[C@@H](O)C[C@H]1Cc1c(-c2[nH]c3cc(F)ccc3c2C[C@@H]2C[C@H](O)CN2C(=O)[C@H](CC)NC(=O)[C@H](C)NC)[nH]c2cc(F)ccc12 [Birinapant], the “Excess HSA synergy score” value is -98.9 under setting [1] and -1730 under setting [2].
Regarding `CN1CCCC(n2nc(Cc3ccc(Cl)cc3)c3ccccc3c2=O)CC1` (stereo not given) [Azelastine hydrochloride] + CC[C@H](NC(=O)[C@H](C)NC)C(=O)N1C[C@@H](O)C[C@H]1Cc1c(-c2[nH]c3cc(F)ccc3c2C[C@@H]2C[C@H](O)CN2C(=O)[C@H](CC)NC(=O)[C@H](C)NC)[nH]c2cc(F)ccc12 [Birinapant], the “Excess HSA synergy score” value under setting [1] was -156.
For `CN1C(=O)C[C@@H](C(=O)N[C@@H](Cc2c[nH]cn2)C(=O)N2CCC[C@H]2C(N)=O)NC1=O` [Taltirelin] + CC[C@H](NC(=O)[C@H](C)NC)C(=O)N1C[C@@H](O)C[C@H]1Cc1c(-c2[nH]c3cc(F)ccc3c2C[C@@H]2C[C@H](O)CN2C(=O)[C@H](CC)NC(=O)[C@H](C)NC)[nH]c2cc(F)ccc12 [Birinapant], the “Excess HSA synergy score” value under setting [1] turned out to be 10.4.
Turning to `C/C(=N\NC(=S)N1CCC1)c1ccccn1` + CC[C@H](NC(=O)[C@H](C)NC)C(=O)N1C[C@@H](O)C[C@H]1Cc1c(-c2[nH]c3cc(F)ccc3c2C[C@@H]2C[C@H](O)CN2C(=O)[C@H](CC)NC(=O)[C@H](C)NC)[nH]c2cc(F)ccc12 [Birinapant], the “Excess HSA synergy score” value is -323 under setting [1] and -1630 under setting [2].
As for `Cc1n[nH]c(C)c1Cc1sc2c(c1C(=O)N1C[C@H](O)CO1)c(=O)n(C)c(=O)n2CC(C)C` + CC[C@H](NC(=O)[C@H](C)NC)C(=O)N1C[C@@H](O)C[C@H]1Cc1c(-c2[nH]c3cc(F)ccc3c2C[C@@H]2C[C@H](O)CN2C(=O)[C@H](CC)NC(=O)[C@H](C)NC)[nH]c2cc(F)ccc12 [Birinapant], under setting [1], the “Excess HSA synergy score” value worked out at 60.3.
Same read-out and setting: under `COc1ccc(S(=O)(=O)N(C(C)=O)c2ccccc2/C=C/c2cc[n+]([O-])cc2)cc1` + CC[C@H](NC(=O)[C@H](C)NC)C(=O)N1C[C@@H](O)C[C@H]1Cc1c(-c2[nH]c3cc(F)ccc3c2C[C@@H]2C[C@H](O)CN2C(=O)[C@H](CC)NC(=O)[C@H](C)NC)[nH]c2cc(F)ccc12 [Birinapant] stands -72.6; under `CN(C)c1nc(Cc2ccc(NC(=O)c3ccc4ccccc4c3)cc2)nc(Cl)c1CC(=O)O` + CC[C@H](NC(=O)[C@H](C)NC)C(=O)N1C[C@@H](O)C[C@H]1Cc1c(-c2[nH]c3cc(F)ccc3c2C[C@@H]2C[C@H](O)CN2C(=O)[C@H](CC)NC(=O)[C@H](C)NC)[nH]c2cc(F)ccc12 [Birinapant], 169.
Consider `N#CN=C(NCCCCCCOc1ccc(Cl)cc1)Nc1ccncc1` + CC[C@H](NC(=O)[C@H](C)NC)C(=O)N1C[C@@H](O)C[C@H]1Cc1c(-c2[nH]c3cc(F)ccc3c2C[C@@H]2C[C@H](O)CN2C(=O)[C@H](CC)NC(=O)[C@H](C)NC)[nH]c2cc(F)ccc12 [Birinapant], for which the “Excess HSA synergy score” value is -214 under setting [1] and -1410 under setting [2].
In the case of `N=C(NCCCCCCNC(=N)NC(=N)Nc1ccc(Cl)cc1)NC(=N)Nc1ccc(Cl)cc1` [Chlorhexidine] + CC[C@H](NC(=O)[C@H](C)NC)C(=O)N1C[C@@H](O)C[C@H]1Cc1c(-c2[nH]c3cc(F)ccc3c2C[C@@H]2C[C@H](O)CN2C(=O)[C@H](CC)NC(=O)[C@H](C)NC)[nH]c2cc(F)ccc12 [Birinapant], the “Excess HSA synergy score” value under setting [1] is -4.24.
Turning to `CC(C)C[C@@H](C=O)NC(=O)[C@H](CC(C)C)NC(=O)[C@H](CC(C)C)NC(=O)OCc1ccccc1` + CC[C@H](NC(=O)[C@H](C)NC)C(=O)N1C[C@@H](O)C[C@H]1Cc1c(-c2[nH]c3cc(F)ccc3c2C[C@@H]2C[C@H](O)CN2C(=O)[C@H](CC)NC(=O)[C@H](C)NC)[nH]c2cc(F)ccc12 [Birinapant], the “Excess HSA synergy score” value under setting [1] came to 36.9.
With `O=C(NC1CC1)c1cccc(-c2ccc3c(NC(=O)C4CC4)n[nH]c3c2)c1` + CC[C@H](NC(=O)[C@H](C)NC)C(=O)N1C[C@@H](O)C[C@H]1Cc1c(-c2[nH]c3cc(F)ccc3c2C[C@@H]2C[C@H](O)CN2C(=O)[C@H](CC)NC(=O)[C@H](C)NC)[nH]c2cc(F)ccc12 [Birinapant], the “Excess HSA synergy score” value under setting [1] amounted to 81.8.
`N#Cc1ccc(COC[C@H]2O[C@@H](n3c(NCc4ccc(Cl)c(Cl)c4)nc4c(N)ncnc43)[C@H](O)[C@@H]2O)cc1` + CC[C@H](NC(=O)[C@H](C)NC)C(=O)N1C[C@@H](O)C[C@H]1Cc1c(-c2[nH]c3cc(F)ccc3c2C[C@@H]2C[C@H](O)CN2C(=O)[C@H](CC)NC(=O)[C@H](C)NC)[nH]c2cc(F)ccc12 [Birinapant]: under setting [1], the “Excess HSA synergy score” value was -237.
Regarding `COc1ccc(-c2ccc3c(N4CCOCC4)nc(N4C[C@@H](C)O[C@@H](C)C4)nc3n2)cc1CO` + CC[C@H](NC(=O)[C@H](C)NC)C(=O)N1C[C@@H](O)C[C@H]1Cc1c(-c2[nH]c3cc(F)ccc3c2C[C@@H]2C[C@H](O)CN2C(=O)[C@H](CC)NC(=O)[C@H](C)NC)[nH]c2cc(F)ccc12 [Birinapant], under setting [1], the “Excess HSA synergy score” value was -161.
As to `CC(C)(O)c1cc2nc(-c3cnc(N)nc3)nc(N3CCOCC3)c2s1` + CC[C@H](NC(=O)[C@H](C)NC)C(=O)N1C[C@@H](O)C[C@H]1Cc1c(-c2[nH]c3cc(F)ccc3c2C[C@@H]2C[C@H](O)CN2C(=O)[C@H](CC)NC(=O)[C@H](C)NC)[nH]c2cc(F)ccc12 [Birinapant], the “Excess HSA synergy score” value under setting [1] amounted to 72.3.
For the compound `COc1ccc(-c2nc(N3CCOCC3)c3sc(CN(C)c4ncc(C(=O)NO)cn4)cc3n2)cn1` + CC[C@H](NC(=O)[C@H](C)NC)C(=O)N1C[C@@H](O)C[C@H]1Cc1c(-c2[nH]c3cc(F)ccc3c2C[C@@H]2C[C@H](O)CN2C(=O)[C@H](CC)NC(=O)[C@H](C)NC)[nH]c2cc(F)ccc12 [Birinapant], the “Excess HSA synergy score” value is -204 under setting [1] and -1340 under setting [2].
Regarding `Cc1nc(N)ncc1-c1nc(N2CCOCC2)c2sc(C(C)(C)O)cc2n1` + CC[C@H](NC(=O)[C@H](C)NC)C(=O)N1C[C@@H](O)C[C@H]1Cc1c(-c2[nH]c3cc(F)ccc3c2C[C@@H]2C[C@H](O)CN2C(=O)[C@H](CC)NC(=O)[C@H](C)NC)[nH]c2cc(F)ccc12 [Birinapant], the “Excess HSA synergy score” value under setting [1] was -47.1.

For the origin of these results see the supplement of paper PMC7765376.
